Screening results (PubChem BioAssay)
Pol iota inh: DNA polymerase iota (human) inhibition; Pol iota fluorescent replication assay, 10 min; Potency, µM (highest dose often 115 µM), inactives show at the highest dose activity, negative = inhibition, hits mostly inhibitors; 390,000 tested, 1% active
Target sequence (Q9UNA4 whole entry, looked up): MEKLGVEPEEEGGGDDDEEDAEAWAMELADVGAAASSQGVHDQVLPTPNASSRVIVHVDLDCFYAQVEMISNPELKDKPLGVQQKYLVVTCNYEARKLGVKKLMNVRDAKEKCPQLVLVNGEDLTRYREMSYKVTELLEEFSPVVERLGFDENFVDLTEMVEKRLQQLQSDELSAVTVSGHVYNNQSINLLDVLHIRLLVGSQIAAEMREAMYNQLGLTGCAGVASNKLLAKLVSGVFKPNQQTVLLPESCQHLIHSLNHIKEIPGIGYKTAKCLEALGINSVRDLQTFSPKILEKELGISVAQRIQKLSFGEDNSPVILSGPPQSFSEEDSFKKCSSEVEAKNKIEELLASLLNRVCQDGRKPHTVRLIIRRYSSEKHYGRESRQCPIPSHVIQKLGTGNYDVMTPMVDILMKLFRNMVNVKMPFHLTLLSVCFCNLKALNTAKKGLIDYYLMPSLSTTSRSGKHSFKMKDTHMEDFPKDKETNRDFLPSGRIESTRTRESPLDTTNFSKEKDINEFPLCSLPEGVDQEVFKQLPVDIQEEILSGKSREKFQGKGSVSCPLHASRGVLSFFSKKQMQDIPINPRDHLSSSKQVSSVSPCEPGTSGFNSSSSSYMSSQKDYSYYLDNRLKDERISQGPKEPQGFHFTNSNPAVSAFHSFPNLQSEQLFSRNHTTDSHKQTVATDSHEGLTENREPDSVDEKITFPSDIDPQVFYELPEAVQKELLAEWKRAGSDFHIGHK
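Pol iota at 10 nM preincubated 15 min with compounds at room temperature; reaction started with fluorescent substrate, 50 nM final. Fluorescence read kinetically at 0 and 10 min; buffer-only wells as negative control.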
FEN1 inhibitor: blocks human flap endonuclease 1; P39748; Recombinant FEN1 flap cleavage, fluorescence, 15 min; Potency, µM (titrated, usually from 114 µM), for the others: top-dose activity change, negative = inhibition, usual class: inhibitors; 390,000 tested, 0.35% active; note: % is set by controls: 0 for no effect and ±100 for the full control effect; nearly all actives have a fitted effect of over 65% in size
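Read-out was taken twice, immediately and after 15 min, following addition of 50 nM substrate to 10 nM FEN1 that had sat with test compound for 15 min at room temperature. Curves came from a four-parameter Hill model.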
TDP1 inh: TDP1 (human) enzyme inhibition | Potency, µM (top dose mostly 130 µM), inactives show at the highest dose activity change, negative = inhibition, actives largely listed as inhibitors | recombinant TDP1, AlphaScreen DNA substrate cleavage | 350,000 tested, 0.28% active | Q9NUW8; note: % is set by controls: 0 for no effect and ±100 for the full control effect; nearly all actives have a fitted effect of over 40% in size
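Enzyme-compound mixtures sat 15 min at room temperature, followed by a 5 min reaction with 15 nM final substrate and 10 min with AlphaScreen beads. Recombinant human Tdp1 was used at 1 nM final.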
Pol eta inh: DNA polymerase eta (human) inhibition. Q9Y253. recombinant Pol eta, fluorescent DNA replication assay. Potency, µM (titrated, usually from 114 µM), for the others: top-dose activity change, negative = inhibition, most hits filed as inhibitors. 390,000 tested, 1.2% active. AID 588591; note: % is set by controls: 0 for no effect and ±100 for the full control effect
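Fluorescent replication assay: 50 nM final substrate added after a 15 min room-temperature compound preincubation with 10 nM enzyme. Signal taken at 0 min and again at 10 min.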
POLK inh: inhibitors of human DNA polymerase kappa | Q9UBT6 | purified Pol kappa, fluorescent DNA synthesis assay, 10 min | Potency, µM (series often up to 107 µM), inactives show at the top dose activity, negative = inhibition, actives largely listed as inhibitors | 400,000 tested, 0.53% active; note: % is set by controls: 0 for no effect and ±100 for the full control effect
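Readout: fluorescence, taken kinetically at 0 and 10 min. Conditions: 10 nM Pol kappa, 15 min RT compound preincubation, 50 nM substrate final. Controls: enzyme-free buffer wells.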
POLB inh: inhibitors of human DNA polymerase beta | P06746 | Potency, µM (top dose mostly 114 µM), for the others: top-dose activity change, negative = inhibition, hits mostly inhibitors | 340,000 tested, 1.3% active | Pol beta primer extension/strand displacement, fluorescence kinetic; note: % is set by controls: 0 for no effect and ±100 for the full control effect
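Values derive from four-parameter Hill fits of normalized kinetic data: reads at 0 and 10 min following addition of 50 nM substrate to 10 nM Pol beta preincubated 15 min with compound.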
Active calls of the source: *; ? = inconclusive; . = not tested or not shown; [ ] = dose if it differs, or a comment. Shown are actives, neighbours in structure and some others; about 2.4% of the full set was active somewhere. Calls come from the whole dose curve; as a rule, active = well fitted curve in the direction sought with a large enough effect; inconclusive = small, poorly fitted or top-dose-only effect, or another doubt; inactive = no such curve, though single readings can be large; an effect the other way counts as inactive or inconclusive. Potency is the fitted concentration of half-maximal effect.

SMILES	Pol iota inh	FEN1 inhibitor	TDP1 inh	Pol eta inh	POLK inh	POLB inh
NC(=O)COc1ccc2cc(-c3ccc(F)cc3)c(=O)oc2c1	-2.6%	9.5%	-11.8%	-27.1%	-6.9%	25.1µM*
O=S(=O)(Nc1nc2ccc(S(=O)(=O)N3CCCC3)cc2s1)c1ccc(F)cc1	?	-4.6%	5.1%	89.1µM*	-27.9%	-1.8%
Cc1nn(-c2ccccc2)c2nc(C(F)F)cc(C(F)F)c12	-1.5%	-3.0%	56.2µM*	3.4%	-15.7%	.
O=C(Nc1cccnc1)c1cnc2ccccc2n1	23.9%	4.3%	4.9%	-18.5%	-3.8%	-11.1%
CC(=O)NC1C(=O)N(CCN2CCOCC2)c2ccc(Cl)cc21 (stereo unspecified)	?	?	.	?	-16.0%	35.0%
CCN(CC)c1ccc2cc(-c3nc(-c4cccs4)no3)c(=O)oc2c1	11.6%	-8.2%	-5.1%	-1.5%	1.6%	-1.7%
CC(=O)NC1C(=O)N(CCN2CCOCC2)c2ccc(F)cc21 (stereo unspecified)	?	50.1µM*	.	?	3.1%	92.4%
CCCN1CNc2c(c(=O)[nH]c(=S)n2CCc2cc(C)cc(C)c2)C1	-19.1%	-17.3%	-6.4%	.	-16.1%	.
COc1ccc(/C=N/NC(=O)c2ccc(C)cc2)cc1CN1CCN(c2ccc(F)cc2)CC1	8.8%	-8.0%	2.9%	-8.1%	-6.2%	43.0%
CCOC(=O)c1[nH]c2ccc(C)cc2c1NC(=O)CN1CCCCC1	3.2%	-6.7%	-1.1%	-12.2%	-12.4%	-12.3%
Cc1cc(C)nc(/N=C2/NC(=O)CS2)n1	?	-2.0%	-2.9%	3.2%	8.3%	3.6%
O=C(Nc1cccc(Cl)c1)Nc1nnc(-c2ccncc2)s1	?	-7.0%	8.2%	?	-9.6%	39.8µM*
COc1ccc2oc(C(=O)OCC(=O)NCc3ccco3)c(C)c2c1	?	0.1%	.	50.1µM*	-25.6%	.
O=C(O)c1ccc(OC2CSC2)cc1	?	-1.7%	.	20µM*	-2.4%	5.6%
Cc1oc(-c2cccc(Cl)c2)nc1CN1CCC(C(=O)NCc2ccco2)CC1	0.0%	3.0%	8.8%	-0.9%	-0.5%	-0.9%
COCCN(C(=O)c1cc2c(s1)CCCCC2)c1c(N)n(Cc2ccccc2)c(=O)[nH]c1=O	33.6%	2.3%	-8.4%	-23.3%	-5.3%	.
COc1ccc(N(CC(=O)Nc2ccc(C)cc2)S(=O)(=O)c2c(C)noc2C)cc1	7.6%	-0.2%	0.5%	-18.7%	2.1%	12.3%
COCCn1c(C)cc(C(=O)COC(=O)c2cccc(O)c2)c1C	-2.3%	-14.6%	0.6%	1.6%	-0.3%	7.6%
CC1=CC(=O)C(C(C)C)=C/C1=C(\c1cc(C(C)C)c(OP(=O)(O)O)cc1C)c1ccccc1C(=O)O	50.9%	0.8%	.	79.4µM*	-19.9%	50.1µM*
COc1ccc(Cl)cc1NC(=O)CCC(=O)N1CCOc2ccccc21	-2.7%	-1.8%	11.4%	-22.7%	-2.9%	?
CSCc1c(C(=O)OCC(=O)c2ccc[nH]2)oc2ccccc12	50.1µM*	-1.2%	-1.8%	?	?	.
N#Cc1c2n(c3c(=O)n(CC(=O)c4ccc([N+](=O)[O-])cc4)cnc13)CCCCC2	8.1%	-18.1%	0.0%	-16.9%	-1.8%	-1.1%
COC(=O)c1c(NC(=O)COC(=O)c2ccccc2O)sc2c1CCCCC2	92.2%	6.1%	5.4%	-3.6%	0.6%	-7.2%
Cc1cc(C)c(NC(=O)CN(c2ccccc2)S(=O)(=O)N(C)C)c(C)c1	89.1µM*	-0.3%	-3.8%	?	?	35.5µM*
C=CCSc1nnc(NC(=O)CSc2nc(CCC)cc(=O)[nH]2)s1	-8.9%	-4.3%	8.2%	-11.9%	-10.9%	-8.2%
CCOc1ccc(NC(=O)Cn2cc(C(=O)c3ccccc3)c(=O)c3cc4c(cc32)OCCO4)cc1	37.1%	-2.6%	9.0%	-13.0%	-10.4%	-0.4%
COc1ccc(NC(=O)CNc2ccc(OC)c(S(=O)(=O)N3CCOCC3)c2)cc1	.	.	.	-2.1%	.	.
